Results on 16 compounds are retold here after PubChem BioAssay AID489043 (National Center for Advancing Translational Sciences (NCATS), 2010).

Records with an inconclusive call do not appear. Active and inactive are the calls of the source. Calls come from the whole dose curve; as a rule, active = well fitted activation curve with a large enough effect; inconclusive = small, poorly fitted or top-dose-only effect; inactive = flat fitted curve, though single readings scatter.
Potency is the fitted concentration of half-maximal effect.

The target in the experiment is Relaxin receptor 2 (Homo sapiens) (UniProt Q8WXD0). As to the kind of experiment: qHTS Assay for Agonists of the Relaxin Receptor RXFP1: RXFP2 Hit Validation. Note: nearly all actives have a fitted effect of over 65% in size. The note with it: HEK293 RXFP2 cAMP TR-FRET, 30 min; series mostly up to 115 µM. An outline of the steps: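 Selectivity counter-assay for cAMP accumulation: RXFP2-HEK293 cells given compounds with Ro 20174 for 30 min at 37C, then lysed for TR-FRET cAMP detection. Data scaled to 29 nM porcine relaxin (100%); Hill-equation EC50.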
Relaxin receptor 2 (Homo sapiens), sequence (Q8WXD0 whole entry, looked up): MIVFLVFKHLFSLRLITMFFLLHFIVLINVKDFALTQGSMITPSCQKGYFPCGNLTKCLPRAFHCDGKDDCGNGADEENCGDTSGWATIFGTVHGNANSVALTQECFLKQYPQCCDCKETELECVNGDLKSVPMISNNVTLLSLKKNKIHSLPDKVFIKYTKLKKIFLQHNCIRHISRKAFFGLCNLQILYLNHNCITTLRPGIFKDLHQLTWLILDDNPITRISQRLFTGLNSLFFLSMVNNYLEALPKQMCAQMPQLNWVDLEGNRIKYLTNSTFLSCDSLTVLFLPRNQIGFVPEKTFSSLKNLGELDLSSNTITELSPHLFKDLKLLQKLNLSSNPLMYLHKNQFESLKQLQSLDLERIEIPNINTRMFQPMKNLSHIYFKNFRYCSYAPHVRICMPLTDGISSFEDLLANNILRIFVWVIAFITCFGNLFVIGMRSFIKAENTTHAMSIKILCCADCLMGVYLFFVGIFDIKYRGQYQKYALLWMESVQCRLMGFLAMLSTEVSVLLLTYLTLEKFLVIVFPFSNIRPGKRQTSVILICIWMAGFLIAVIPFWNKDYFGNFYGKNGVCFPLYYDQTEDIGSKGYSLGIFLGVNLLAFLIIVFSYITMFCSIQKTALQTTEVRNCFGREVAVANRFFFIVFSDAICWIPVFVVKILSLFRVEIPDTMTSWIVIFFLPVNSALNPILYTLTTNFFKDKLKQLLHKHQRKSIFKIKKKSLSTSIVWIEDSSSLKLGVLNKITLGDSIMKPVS
Take `Cc1ccccc1NC(=O)CNc1ccccc1C(=O)NCc1ccco1`: the Potency result is “inactive”.
Regarding `COc1cccc(CNC(=O)c2ccc(CS(=O)Cc3ccc(C)cc3)o2)c1` (stereo unspecified), the Potency entry was “inactive”.
Consider `CC(=O)CCCCn1c(=O)c2c(ncn2C)n(C)c1=O`, for which the Potency entry is “inactive”.
The same measure for `Cc1ccc(C(=O)Nc2ccccc2C(=O)NCc2ccco2)cc1`: “inactive”; for `COC(=O)c1sc(N2C(=O)C(O)=C(C(=O)c3ccc(C)o3)C2c2ccc(F)cc2)nc1C` (stereo unspecified): 2.75 µM (active).
For `CCCC(=O)Nc1ncnc2c1ncn2[C@@H]1O[C@@H]2OP(=O)(O)OC[C@H]2[C@H]1OC(=O)CCC`, the Potency was 0.868 µM (active).
Regarding `O=C(O)c1cc(-c2ccc(Br)s2)nc2ccccc12`, the Potency was 3.46 µM (active).
As for `CCN1CCN(C(=O)CCc2nnc3ccc(N4CCC5(CC4)OCCO5)nn23)CC1`, the Potency was 38.9 µM (active).
The figure for `Cc1cc(C)nc(NS(=O)(=O)c2ccc(N3C(=O)c4ccccc4C3=O)cc2)n1` is 29.8 µM (active).
`CCC1(C)Cc2c(sc3c2c2ncnn2c2nnc(SCC(=O)NCc4ccco4)n32)CO1` (stereo unspecified): the Potency is 8.7 µM (active).
`Cc1ccc2[nH]c3c(=S)nc[nH]c3c2c1`: the Potency was 6.9 µM (active).
Consider `O=[N+]([O-])c1cccc(CSc2nnc3ccccn23)c1`, for which the Potency was 34.6 µM (active).
`Cn1c(=O)c2sccc2n2c(CCCC(=O)NCc3ccco3)nnc12`: the Potency was 34.6 µM (active).
`Cc1nnc(Nc2ccc(S(N)(=O)=O)cc2)c2ccccc12`: the Potency was 34.6 µM (active).
As for `CCCn1c(SCC(=O)Nc2ccc(NC(C)=O)cc2)nc2c1c(=O)n(C)c(=O)n2C`, the Potency was 34.6 µM (active).
Take `CCCC(=O)Nc1ncnc2c1ncn2[C@@H]1O[C@@H]2COP(=O)(O)O[C@H]2[C@H]1OC(=O)CCC`: the Potency was 1.38 µM (active).
